# Laboratory results reported in the antibiotic and cytotoxicity screens of Wong et al. (2023).
# In all, about 39,000 compounds went through this assay and about 1,500 (3.8%) were called active. This excerpt belongs to a sample that is enriched for actives.
# Test system: HSkMC (human skeletal muscle cells)
# Experiment: cytotoxicity call (relative viability < 0.9)
# Conditions: 10 µM
row,Compound,cytotoxicity call
1,C[C@@H]1CN([C@@H](C)CO)C(=O)Cc2cc(NS(=O)(=O)c3ccc(Cl)cc3)ccc2O[C@@H]1CN(C)Cc1ccc(C(F)(F)F)cc1,active
2,CC(=O)N1Cc2cc(C(=O)NCc3cc(F)cc(F)c3)nc(-c3cccc(C4=CCCC4)c3)c2[C@H]1CCO,inactive
3,C[C@@H]1CN([C@H](C)CO)C(=O)Cc2cc(NS(=O)(=O)c3ccc(Cl)cc3)ccc2O[C@H]1CN(C)Cc1ccc(C(F)(F)F)cc1,active
4,C[C@@H]1CCCCO[C@H](CN(C)C(=O)Nc2cccc3ccccc23)[C@@H](C)CN([C@H](C)CO)C(=O)c2cc(NC(=O)Nc3ccc(C(F)(F)F)cc3)ccc2O1,inactive
5,O=C(NCCCN1CCOCC1)Nc1ccc(Cc2ccc(NC(=O)NCCCN3CCOCC3)cc2)cc1,inactive
6,O=C(C[C@@H]1CC[C@H](NC(=O)Nc2ccc3c(c2)OCO3)[C@H](CO)O1)NCCCN1CCOCC1,inactive
7,C[C@H]1CN([C@@H](C)CO)C(=O)Cc2cc(NC(=O)Nc3ccc4c(c3)OCO4)ccc2O[C@@H]1CN(C)Cc1ccc(Oc2ccccc2)cc1,inactive
8,COCCNC(=O)C[C@H]1CC[C@@H]2[C@@H](COc3ccc(NS(=O)(=O)c4ccc(Cl)cc4)cc3C(=O)N2C)O1,inactive
9,C[C@@H]1CN([C@H](C)CO)C(=O)c2cc(NC(=O)Cn3cnnn3)ccc2O[C@@H]1CN(C)Cc1ccc(C(F)(F)F)cc1,inactive
10,NC(=O)NCC#Cc1ccc2c(c1)[C@]1(C(=O)N2)[C@H](c2ccc(OCCO)cc2)N2[C@H](c3ccccc3)[C@H](c3ccccc3)OC(=O)[C@H]2[C@@H]1C(N)=O,inactive
11,C[C@H](CO)N1C[C@H](C)[C@@H](CN(C)S(C)(=O)=O)Oc2cc(C#CCN(C)C)ccc2S1(=O)=O,inactive
12,C[C@H]1CN([C@@H](C)CO)C(=O)Cc2cc(NS(C)(=O)=O)ccc2O[C@@H]1CN(C)Cc1ccc2c(c1)OCO2,inactive
13,C[C@@H]1CCCCO[C@@H](CN(C)C(=O)Nc2ccccc2)[C@@H](C)CN([C@H](C)CO)C(=O)c2cc(NC(=O)Nc3ccccc3)ccc2O1,inactive
14,COc1ccc(NC(=O)Nc2ccc3c(c2)C(=O)N([C@H](C)CO)C[C@H](C)[C@@H](CN(C)Cc2ccc(C(F)(F)F)cc2)OCCCC[C@@H](C)O3)cc1,inactive
15,CNC(=O)C[C@@H]1CC[C@@H]2[C@H](COc3ccc(NC(=O)c4ccc(C(F)(F)F)cc4)cc3C(=O)N2C)O1,inactive
16,CC(C)NC(=O)Nc1ccc2c(c1)CC(=O)N([C@@H](C)CO)C[C@@H](C)[C@@H](CN(C)C(=O)NC1CCCCC1)O2,inactive
17,C[C@@H]1CN([C@@H](C)CO)C(=O)Cc2cc(NC(=O)Nc3ccc(F)cc3)ccc2O[C@@H]1CN(C)S(C)(=O)=O,inactive
18,O=C(C[C@H]1CC[C@H]2[C@@H](COC[C@H](O)CN2C(=O)c2cnccn2)O1)NCc1ccc(Oc2ccccc2)cc1,inactive
19,C[C@H](CO)N1C[C@H](C)[C@H](CN(C)C(=O)Nc2cccc3ccccc23)Oc2ccc(NS(=O)(=O)c3ccc(F)cc3)cc2C1=O,inactive
20,O=C(C[C@@H]1CC[C@H]2[C@@H](COC[C@H](O)CN2C(=O)c2cccnc2)O1)NCc1ccc(-c2ccccc2)cc1,inactive
21,C[C@@H]1CCCCO[C@H](CN(C)C(=O)Nc2ccc(C(F)(F)F)cc2)[C@H](C)CN([C@H](C)CO)C(=O)c2cc(N(C)C)ccc2O1,inactive

row,Compound,cytotoxicity call
1,Nc1ccc(S(N)(=O)=O)cn1,inactive
2,C[C@H]1CN([C@@H](C)CO)C(=O)Cc2cc(NC(=O)Nc3cc(Cl)cc(Cl)c3)ccc2O[C@H]1CN(C)S(=O)(=O)c1ccc(Oc2ccccc2)cc1,inactive
3,O=C(C[C@@H]1C[C@H]2c3cc(NC(=O)C4CCOCC4)ccc3O[C@H]2[C@H](CO)O1)NCc1ccc2c(c1)OCO2,inactive
4,C[C@H]1CN([C@@H](C)CO)C(=O)c2cc(NS(=O)(=O)c3ccc(F)cc3)ccc2O[C@@H]1CN(C)Cc1ccc(Cl)c(Cl)c1,active
5,C[C@H](CO)N1C[C@H](C)[C@H](CN(C)S(=O)(=O)c2cccc(F)c2)Oc2cc(Br)ccc2S1(=O)=O,inactive
6,C[C@@H]1CCCCO[C@H](CN(C)C(=O)Nc2ccc3c(c2)OCO3)[C@H](C)CN([C@H](C)CO)C(=O)c2cc(NC(=O)c3ccncc3)ccc2O1,inactive
7,Cc1noc(C)c1NC(=O)Nc1cccc2c1O[C@@H](CN(C)S(C)(=O)=O)[C@H](C)CN([C@@H](C)CO)C2=O,inactive
8,C[C@@H]1CN([C@@H](C)CO)C(=O)c2cc(NS(=O)(=O)c3cccs3)ccc2O[C@@H](C)CCCCO[C@H]1CN(C)C(=O)Cc1ccccc1,inactive
9,C[C@H](CO)N1C[C@H](C)[C@@H](CN(C)Cc2ccc(Cl)c(Cl)c2)OCCCC[C@H](C)Oc2ccc(NS(=O)(=O)c3ccc(F)cc3)cc2C1=O,inactive
10,COc1ccc(CN(C)C[C@@H]2Oc3ccc(NC(=O)Nc4ccc(C(F)(F)F)cc4)cc3CC(=O)N([C@H](C)CO)C[C@H]2C)cc1,inactive
11,COc1ccc(CN(C)C[C@H]2Oc3ccc(NC(=O)CCN4CCOCC4)cc3CC(=O)N([C@@H](C)CO)C[C@@H]2C)cc1,inactive
12,Cc1noc(C)c1S(=O)(=O)N(C)C[C@H]1OCCCC[C@H](C)Oc2ccc(NC(=O)Nc3ccccc3)cc2C(=O)N([C@H](C)CO)C[C@@H]1C,active
13,O=C(C[C@H]1CC[C@H]2[C@@H](COC[C@@H](O)CN2C(=O)c2ccccc2F)O1)N1CCN(c2ccccc2)CC1,inactive
14,C[C@@H](Oc1cc(-n2cnc3ccc(CN4CCN(C)CC4)cc32)sc1C(N)=O)c1ccccc1C(F)(F)F,active
15,CCOc1cc(C(C)(C)C)ccc1C1=N[C@@](C)(c2ccc(Cl)cc2)[C@@](C)(c2ccc(Cl)cc2)N1C(=O)N1CCN(CCCS(C)(=O)=O)CC1,active
16,COc1ccc2c3c(n(c2c1)C)[C@@H](CO)N(C[C@]13CN(C1)C(=O)c1ccncc1)C(=O)C1CCOCC1,inactive
17,Cc1noc(C)c1NC(=O)Nc1ccc2c(c1)C(=O)N([C@@H](C)CO)C[C@@H](C)[C@H](CN(C)C(=O)Nc1cccc3ccccc13)OCCCC[C@H](C)O2,inactive
18,CCCCN(CCCC)CCCOC(=O)c1ccc(N)cc1.O=S(=O)(O)O,inactive
19,N#CC(c1ccccc1)(c1ccccc1)c1ccccc1Cl,inactive
20,CC(C)C[C@@H]1NC(=O)[C@@H](C(C)C)NC(=O)[C@@H]2CCCN2C(=O)[C@@H](CC(=O)O)NC(=O)[C@@H](Cc2c[nH]c3ccccc23)NC1=O,inactive
